This note sets out measurements from PubChem BioAssay (NCATS).

Molecules are shown by their SMILES. Records with an inconclusive call do not appear. Values without a mark were called inactive. Active and inactive are the calls of the source. Calls come from the whole dose curve; as a rule, active = well fitted curve in the direction sought with a large enough effect; inconclusive = small, poorly fitted or top-dose-only effect, or another doubt; inactive = no such curve, though single readings can be large; an effect the other way counts as inactive or inconclusive.

For one experiment, the system named is MKL-1. The experiment in a line: qHTS assay to identify novel small-molecules to repurpose for Merkel cell carcinoma treatment (AID 1296009). Note: nearly all actives have a fitted effect of over 60% in size. Note: potency is the fitted concentration of half-maximal effect. As to conditions: MCC and control cell lines, CellTiter-Glo viability, 72 h; series mostly up to 46 µM. In a few lines:
(§1)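 Cell viability measured by CellTiter-Glo following 72 hr compound treatment at 37 degree celsius, with NPC and MIPE libraries tested in 8- and 11-point concentration series.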
(qHTS replaces the single test concentration by a dilution series.)

In another experiment the test system is MKL-2. The description is as above. The conditions noted are these: MCC and control cell lines, CellTiter-Glo viability, 72 h; series mostly up to 46 µM. The method, boiled down: as §1
In general terms: Cellular ATP, detected with luciferase, serves as a proxy for viable cell number.

Another experiment has as its system NIH3T3. Described as above. As to conditions: MCC and control cell lines, CellTiter-Glo viability, 72 h; at 44.8 µM (top of the series) unless noted. The method, boiled down:
as §1

The test system of the next experiment is UISO. The experiment is described as above. As to conditions: MCC and control cell lines, CellTiter-Glo viability, 72 h; series mostly up to 46 µM. The method, boiled down:
as §1

For a further experiment, the system named is WaGa. The experiment is described as above. As to conditions: MCC and control cell lines, CellTiter-Glo viability, 72 h; series mostly up to 46 µM. In a few lines:
as §1

Experiment [1] is described as follows: qHTS assay to identify inhibitors of the type 1 interferon - major histocompatibility complex class I in skeletal muscle: Counter screen cell viability and HiBit confirmation (AID 1347412). Note: nearly all actives have a fitted effect of over 60% in size. As to conditions: iHSKM muscle cells + IFN-b, HiBiT or CellTiter-Glo, 24 h; Viability; at 45.9 µM (top of the series). The method, boiled down: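 Duplicate plates, pinned identically: one read for HiBiT-tagged endogenous HLA-B luminescence, the other for ATP-content viability via CellTiter Glo. Cells were genome-engineered human myoblasts given 4 ng/ml IFN-b; compounds 12-pt, 1:3 from 46 uM final; 24 hr exposure.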

The next experiment deals with C33A. The experiment in a line: Primary qHTS to identify gynecologic anti-cancer compounds using libraries of approved drugs and bioactive compounds (AID 1345084). Note: nearly all actives have a fitted effect of over 55% in size. As to conditions: Gynecologic cancer cell panel viability, ATPlite luminescence, 48 h; series mostly up to 57.5 µM. In a few lines:
(§2)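 In this quantitative HTS, cell killing is estimated from loss of ATP-dependent luciferase light. Cells see five compound concentrations over a 48 h exposure.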

The test system of another experiment is CAOV3. The experiment is described as above. As to conditions: Gynecologic cancer cell panel viability, ATPlite luminescence, 48 h; series mostly up to 57.5 µM. In a few lines: as §2
The next experiment deals with CASKI. The description is as above. The conditions noted are these: Gynecologic cancer cell panel viability, ATPlite luminescence, 48 h; series mostly up to 57.5 µM. The method, boiled down:
as §2

The test system of the next experiment is Es-2. The description is as above. The conditions noted are these: Gynecologic cancer cell panel viability, ATPlite luminescence, 48 h; series mostly up to 57.5 µM. In a few lines: as §2
In the next experiment the test system is Hek293T. The description is as above. The conditions noted are these: Gynecologic cancer cell panel viability, ATPlite luminescence, 48 h, control line for the selectivity index; series mostly up to 57.5 µM. The method, boiled down:
as §2

For another experiment, the system named is PA-1. Described as above. The conditions noted are these: Gynecologic cancer cell panel viability, ATPlite luminescence, 48 h; series mostly up to 57.5 µM. The method, boiled down:
as §2

In another experiment the test system is Tov112D. The description is as above. The conditions noted are these: Gynecologic cancer cell panel viability, ATPlite luminescence, 48 h; series mostly up to 57.5 µM. In a few lines:
as §2

Experiment [2] is described as follows: Drug repurposing screens with cells derived from glioblastoma tumor samples (AID 1345199). Note: nearly all actives have a fitted effect of over 40% in size. As to conditions: GBM patient neurospheres viability, ATP luminescence, 48 h. In a few lines: (§3)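 Primary testing used CD133+ neurospheres from four GBM patients, seven concentrations, 48 h exposure and ATP-based viability; confirmation added three slower-growing patient lines.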

In the next experiment the test system is astro. The description is as above. The conditions noted are these: viability, ATP luminescence, 48 h; series mostly up to 45.9 µM. The method, boiled down: as §3
In another experiment the test system is HeLa. The experiment in a line: Primary qHTS to identify gynecologic anti-cancer compounds using libraries of approved drugs and bioactive compounds (AID 1345084). Note: nearly all actives have a fitted effect of over 55% in size. The conditions noted are these: Gynecologic cancer cell panel viability, ATPlite luminescence, 48 h; series mostly up to 57.5 µM. The method, boiled down: as §2
The next experiment relates to JEG-3. Described as above. As to conditions: Gynecologic cancer cell panel viability, ATPlite luminescence, 48 h; series mostly up to 57.5 µM. The method, boiled down:
as §2

A further experiment relates to OV90. The experiment is described as above. As to conditions: Gynecologic cancer cell panel viability, ATPlite luminescence, 48 h; series mostly up to 57.5 µM. The method, boiled down: as §2
The test system of another experiment is SKOV3. Described as above. The conditions noted are these: Gynecologic cancer cell panel viability, ATPlite luminescence, 48 h; series mostly up to 57.5 µM. In a few lines:
as §2

Another experiment relates to Tov-21-G. Described as above. The conditions noted are these: Gynecologic cancer cell panel viability, ATPlite luminescence, 48 h; series mostly up to 57.5 µM. The method, boiled down:
as §2
% is set by controls: 0 for no effect and ±100 for the full control effect.

On to `COc1cc(C(C)C)c2c(c1)S(=O)(=O)N(COc1cc(=O)n3cccc(OCCN4CCCCC4)c3n1)C2=O`, for which the Potency result with MKL-1, in the experiment with MKL-2, in the experiment on UISO and in the experiment with WaGa was “inactive” throughout. Moreover, in the experiment on NIH3T3, the outcome was inactive. Moreover, the activity change, negative = inhibition in [1] was -20.7%.

For the compound `O=C(O)[C@H](Cc1c[nH]c2ccccc12)N1C(=O)c2ccccc2C1=O`, the Potency entry in the experiment with MKL-1, in the experiment on MKL-2, in the experiment on UISO and in the experiment on WaGa was “inactive” in each case.

As to `Cc1coc2c1C(=O)C(=O)c1c-2ccc2c1CCCC2(C)C`, the Potency result in the experiment on MKL-1, with MKL-2, with UISO, in the experiment with WaGa, in the experiment on C33A and in the experiment on CAOV3 was “inactive” each time. For the same compound, the Potency entry in the experiment on CASKI, in the experiment with Es-2, with Hek293T, in the experiment with PA-1 and in the experiment on Tov112D was “inactive” throughout. Also, in the experiment with NIH3T3, the compound was called inactive.

On to `CC(C)c1ccccc1Cc1cc(C(=O)Nc2ccc(S(=O)(=O)c3ccccc3C(C)(C)C)cc2)c(O)c(O)c1O`, for which the Potency in the experiment on MKL-1 is 26.4 µM (active). Also, the Potency entry in the experiment on MKL-2 is “inactive”.

With `CN1c2cc(O)c(N=NC(N)=O)cc2CC1S(=O)(=O)O` (configuration not stated), the Potency entry in the experiment on MKL-1, with MKL-2, in the experiment with UISO, in the experiment on WaGa and in the experiment on astro was “inactive” throughout. For the same compound, in the experiment with NIH3T3, the compound was classed as inactive. The activity, negative = cell killing is -14.6% in experiment [2] (at 45.9 µM (top of the series), tumour line B); 7.92% in [2] (at 45.9 µM (top of the series), tumour line D); -16.8% in [2] (at 46.1 µM (top of the series), tumour line C).

`Nc1ccc(S(=O)(=O)Nc2ncccn2)cc1`: the Potency result with MKL-1, in the experiment with MKL-2, in the experiment on UISO and in the experiment with WaGa was “inactive” in each case. The call in the experiment on NIH3T3 was inactive.

With `CCOc1cc2ncc(C#N)c(Nc3ccc(F)c(Cl)c3)c2cc1NC(=O)C=CCN(C)C`, the Potency with MKL-1 is 14.8 µM (active); with MKL-2, 14.8 µM (active); with UISO, 2.64 µM (active); with WaGa, 9.35 µM (active).

Regarding `C[C@@H](Oc1cc(-n2cnc3ccc(CN4CCN(C)CC4)cc32)sc1C(N)=O)c1ccccc1C(F)(F)F`, the Potency in the experiment on MKL-1 was 0.0296 µM (active).

Turning to `C1Cc2[nH]nc(-c3nn[nH]n3)c2C1`, the Potency entry in the experiment on MKL-1, in the experiment with MKL-2, with UISO, in the experiment on WaGa, in the experiment with C33A and in the experiment with CAOV3 was “inactive” in each case. Moreover, the Potency result with CASKI, with Es-2, in the experiment with HeLa, in the experiment with Hek293T, with JEG-3 and in the experiment with OV90 was “inactive” in each case. For the same compound, the Potency entry in the experiment on PA-1, with SKOV3, in the experiment on Tov-21-G and in the experiment on Tov112D was “inactive” each time. Further, the result in the experiment on NIH3T3 was inactive.

On to `CCCCCCCCCC(=O)N[C@@H](Cc1c[nH]c2ccccc12)C(=O)N[C@H](CC(N)=O)C(=O)N[C@@H](CC(=O)O)C(=O)N[C@@H]1C(=O)NCC(=O)N[C@@H](CCCN)C(=O)N[C@@H](CC(=O)O)C(=O)N[C@H](C)C(=O)N[C@@H](CC(=O)O)C(=O)NCC(=O)N[C@H](CO)C(=O)N[C@@H]([C@@H](C)CC(=O)O)C(=O)N[C@@H](CC(=O)c2ccccc2N)C(=O)O[C@@H]1C`, for which the Potency entry with MKL-1, in the experiment on MKL-2, in the experiment on UISO, in the experiment on WaGa, in the experiment with C33A and in the experiment on CAOV3 was “inactive” each time. Also, the Potency result in the experiment with CASKI, in the experiment with Es-2, in the experiment with HeLa, in the experiment with Hek293T, in the experiment on JEG-3 and in the experiment with OV90 was “inactive” throughout. For the same compound, the Potency result in the experiment with PA-1, in the experiment with SKOV3, with Tov-21-G and in the experiment on Tov112D was “inactive” each time. Moreover, the result with NIH3T3 was inactive.

On to `CC1COC2(CCN(c3nc(=O)c4cc(C(F)(F)F)cc([N+](=O)[O-])c4s3)CC2)O1` (configuration not stated), for which the Potency result in the experiment on MKL-1, in the experiment with MKL-2, in the experiment with UISO, in the experiment on WaGa, in the experiment with C33A and in the experiment with CAOV3 was “inactive” in each case. Moreover, the Potency result in the experiment on CASKI, with Es-2, in the experiment with HeLa, in the experiment on Hek293T, in the experiment with JEG-3 and with PA-1 was “inactive” throughout. For the same compound, the Potency result in the experiment on SKOV3 and in the experiment on Tov112D was “inactive” in each case. The call in the experiment with NIH3T3 was inactive.
